The entries come from a sample that favours hits as a whole.
VCAM1 pot: TNF alpha stimulated VCAM1 expression potentiation; activation, % at 2 µM; AID 808; hit rate 0.19% among 93,000; HUVEC TNFa-stimulated VCAM-1 immunofluorescence, high-content imaging; scaled per plate to unstimulated/TNFa-only wells;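 active = activation above the screen mean plus 3 SD, with well images confirming the hit on visual review, cut at about 28% in these data, passing the limit was not always enough; inconclusive = activation above that limit but images do not confirm it; inactive = activation not above that limit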;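 also: signal is the number of cytoplasmic VCAM-1 stained grains per positive cell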
VCAM1 pot confirm: enhancers of VCAM1 induction in HUVEC – imaging, triplicate retest, confirmation; shares compounds with VCAM1 pot; HUVEC TNFa-stimulated VCAM-1 immunofluorescence imaging; 230 tested, under 10 active; activation, % at 2 µM;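 active = activation above 30% in triplicate retests at 2 µM, then confirmed by visual review of the well images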
Each line names hits and unclear results; the compound was inactive in the other large screens (follow-up assays come after a bar, where shown).

CCCNC(=O)CCC(NS(=O)(=O)c1ccc(C)cc1)C(=O)NCCC (stereo not given)	VCAM1 pot 73 | VCAM1 pot confirm inactive
Cc1ccc(-c2nc(C#N)c(NCCN3CCCCC3)o2)cc1	VCAM1 pot 44 | VCAM1 pot confirm inactive
O=C(Cn1cnc([N+](=O)[O-])c1)Nc1cc(Oc2ccc(Cl)cc2Cl)cc([N+](=O)[O-])c1	none
COC(=O)c1ccc(C)c(NC(=O)CN(c2ccc3c(c2)OCO3)S(C)(=O)=O)c1	none
Cc1ccc(S(=O)(=O)Cc2ccc(C(=O)O)o2)cc1	none
CN1CCN(c2ccccc2NC(=O)c2ccc(OCc3ccccc3)cc2)CC1	none
CC(=O)Nc1ccc(S(=O)(=O)NC(CC(=O)NC2CCCCC2C)C(C)C)cc1 (stereo not given)	VCAM1 pot 31 | VCAM1 pot confirm inactive
O=C(NCCCCNC(=O)c1cccnc1)c1cccnc1	VCAM1 pot inconclusive | VCAM1 pot confirm inactive
CCCCC(=O)Nc1ccccc1C(=O)N1CCOCC1	none
CCc1nnc(NC(=O)CSc2nnc(CSc3nc(C)cc(C)n3)o2)s1	none
COc1ccccc1C(=O)NC(CCSC)C(=O)NCC(c1ccco1)N(C)C (stereo not given)	none
O=C(CSc1nnc(Cc2cccs2)n1-c1ccccc1)NCc1ccc2c(c1)OCO2	none
NC(=O)c1c(NC(=O)Cc2cccs2)sc2c1CCC2	none
CC(=O)c1ccc(N2CCN(S(=O)(=O)c3cccc(S(=O)(=O)N4CCOCC4)c3)CC2)cc1	none
COC(=O)c1cccc(NC(=O)C23CC4CC(C2)CC(n2cncn2)(C4)C3)c1	none
O=C(COc1cccc(Oc2ccccc2)c1)Nc1ncccn1	none
Cc1ccc(CNC(=O)CSc2ncccn2)cc1	none
O=C(NC(=S)N(Cc1ccccc1)Cc1ccccc1)c1ccccc1F	none
CN1CCCCc2c1[nH]c1ccccc1c2=O	none
CCOC(=O)CSc1nnc(CNC(=O)c2ccc(OC)cc2OC)n1-c1ccc(OC)cc1	none
O=C(c1ccccc1)c1cc[n+]([O-])cc1	VCAM1 pot 62 | VCAM1 pot confirm inactive
CC(=O)c1ccc(NS(=O)(=O)c2ccc(CC(C)C)cc2)cc1	none
CCOc1ccc(CC(=O)Nc2c(C(=O)Nc3ccccc3)oc3ccccc23)cc1OCC	none
Cc1cc(N(C)C)nc(SC(C)C)n1	none
O=C(COC(=O)c1cccnc1Nc1cccc(C(F)(F)F)c1)NCc1ccc2c(c1)OCO2	VCAM1 pot 28 | VCAM1 pot confirm inactive
COc1cccc(CNC(=O)c2ccc(S(=O)(=O)N3CCCC3)cc2)c1	VCAM1 pot 79.5 | VCAM1 pot confirm inactive
O=C1C(Cc2ccccc2)NC(=S)N1c1ccccc1 (stereo not given)	none
CCc1ccc(C(=O)COC(=O)c2cccc(N3C(=O)c4c(C)nc5ccccc5c4C3=O)c2)cc1	none
CSC1=NCCN1C(=O)COc1ccc2ccccc2c1	VCAM1 pot 30.1 | VCAM1 pot confirm inactive
CCOC(=O)C1CN(S(=O)(=O)c2ccc(OC)cc2)c2cc(CC(=O)OC)ccc2O1 (stereo not given)	none
CCc1nnc(NC(=O)c2cc3c(s2)CCCCC3)s1	none
O=c1c2ccccc2nc(-c2ccoc2)n1CCc1ccccc1	none
CC(C)(C)NC(=O)C(c1ccccc1)N(C(=O)C1CSC(=O)C1)c1ccccc1 (stereo not given)	none
CCC(C)(CC(=O)N(C)CCC#N)c1ccccc1 (stereo not given)	none
CCc1nnc(NC(=O)CN2CCOCC2)s1	VCAM1 pot 85 | VCAM1 pot confirm inactive
CCOC(=O)c1ccccc1NC(=O)CSc1nnc(COc2ccccc2C)n1C	none
CC1CCN(C(=O)Cn2c(=O)n(CCc3ccccc3)c(=O)c3ccccc32)CC1	VCAM1 pot inconclusive | VCAM1 pot confirm inactive
COc1ccc(C)cc1NS(=O)(=O)c1ccc(NS(=O)(=O)c2ccc(NC(C)=O)cc2)cc1	none
CN(c1ccccc1C(=O)NCc1ccccn1)S(C)(=O)=O	none
Cc1cccc(Oc2ccc(C(=O)NC3CCSC3=O)cn2)c1C (stereo not given)	none
Fc1cccc(-c2nn[nH]n2)c1	VCAM1 pot 31 | VCAM1 pot confirm inactive
COc1ccc(Cl)cc1NC(=O)COc1cccc(-n2cnnn2)c1	VCAM1 pot inconclusive | VCAM1 pot confirm inactive
CCOc1cc(S(=O)(=O)NC2CCCCCC2)ccc1F	none
CCCn1c(NC(=O)C2COc3ccccc3O2)nc2ccccc21 (stereo not given)	none
CCn1c2ccccc2c2cc(C3N=C(N)Nc4nc5ccccc5n43)ccc21 (stereo not given)	VCAM1 pot 54 | VCAM1 pot confirm inactive
CCC(C)(C)NC(=O)C(OC(=O)c1ccco1)c1ccccc1OC (stereo not given)	none
CCn1cc(Br)c(C(=O)N2CCN(c3ccccc3)CC2)n1	none
O=S(=O)(NCc1ccccc1)c1ccc(S(=O)(=O)N(Cc2ccccn2)C2CCCC2)cc1	VCAM1 pot inconclusive | VCAM1 pot confirm inactive
CN(C)C(CNc1nnnn1-c1ccccc1)c1ccco1 (stereo not given)	VCAM1 pot inconclusive | VCAM1 pot confirm inactive
Cc1nccn1CC(O)COc1ccccc1 (stereo not given)	none
CC(C)[C@H](NC(=O)Nc1ccccc1F)C(=O)O	none
CCCC(C)C(=O)Nc1ccncc1 (stereo not given)	none
O=C(C1CCN(S(=O)(=O)N2CCOCC2)CC1)N1CCOCC1	none
CSc1cccc(NC(=O)c2c(Cl)cnn2C)c1	none
Cc1cc(OCC(=O)NCc2nc(-c3ccccc3)no2)c(C)cc1Br	none
COc1ccc(C(=O)/C(C)=N/O)cc1OC	none
CCCCOC(=O)Nc1nc(CC(=O)OCC)cs1	VCAM1 pot inconclusive | VCAM1 pot confirm inactive
Cc1ccc(OC(=O)CCC(=O)OCCCC(F)(F)C(F)(F)F)cc1	VCAM1 pot inconclusive | VCAM1 pot confirm inactive
COc1ccc(Cl)cc1N(CC(=O)Nc1ccccc1SC)S(C)(=O)=O	none
CCc1noc(C)c1C(=O)Nc1sc(C(=O)N(C)C)c(C)c1C(=O)OC	none
CCOC(=O)Cc1csc(NC(=O)c2cccnc2)n1	none
CC(=O)Nc1cccc(NC(=O)c2cc3ccccc3o2)c1	none
Cc1ccc(Oc2ncccc2/C=N/OCc2ccc(Cl)c(Cl)c2)cc1	none
COC(=O)c1cc(OC)c(OCc2cc(C(=O)OC)oc2C)c(OC)c1	VCAM1 pot 53 | VCAM1 pot confirm inactive
COc1ccc(OC)c2c(C)cc(N3CCN(C(=O)c4ccc(F)cc4)CC3)nc12	none
O=C(COC(=O)Cc1cccc(C(F)(F)F)c1)NCC1CCCO1 (stereo not given)	none
CC(C)(CO)NC(=O)CCCOc1ccc(Cl)cc1Cl	none
CCC(C)COC(=O)C(C#N)c1nc2ccccc2nc1N1CCCCC1 (stereo not given)	VCAM1 pot 36 | VCAM1 pot confirm inactive
Cc1cccc(C2CC(c3ccc(Br)cc3)Nc3nc(N)nn32)c1 (stereo not given)	none
COC(=O)c1ccc(C2C(C(C)=O)=C(O)C(=O)N2CCO)cc1 (stereo not given)	none
CCOC(=O)Cc1nnc(NC(=O)CSc2nnc3c4ccccc4n(C)c3n2)s1	none
CCOC(=O)N1CCC(n2c(=S)[nH]c3cc(OC)c(OC)cc3c2=O)CC1	none
Cn1nc(C(=O)NCC2CCCO2)c2ccccc2c1=O (stereo not given)	none
O=C(Oc1ccc(Cl)c2cccnc12)N1CCCCCC1	none
COc1ccc(CCN2C(=O)C(O)=C(C(=O)c3ccco3)C2c2cccs2)cc1OC (stereo not given)	none
O=C(C1CCN(S(=O)(=O)N2CCCC2)CC1)N1CCCCC1	none
Cc1ccc(S(=O)(=O)N(C)CC(=O)NC2CC(C)(C)NC(C)(C)C2)cc1	none
CC(O)(CS(=O)(=O)Cc1ccccc1)C(=O)Nc1ccc(C(F)(F)F)cc1 (stereo not given)	none
COc1ccc(-c2nc(C#N)c(NCc3cccnc3)o2)cc1OC	none
COc1ccc(C(=O)Nc2nc3ccccc3[nH]2)cc1OC	none

Screens: PubChem, Columbia University Molecular Screening Center
